# Experimental data taken from ChEMBL document CHEMBL3988442, “University of Dundee, Small-Polar-MMV Screening Library” (2021).
# The campaign covered roughly 48,000 compounds. About 13,000 (27%) showed an effect of 50% or more. This is one part of the list.
# System: Wolbachia pipientis
# Experiment: Anti-Wolbachia Cell-Based Screen
# Type: functional
# Parameters: scale not given: in the data most compounds retested in dose-response had high values
# Details: 5 µM
row,SMILES,Percent Effect
1,CC(=O)NCCCC(=O)N1CCC(Sc2cccc(C)c2)CC1,104.7%
2,Cc1cccc(CN2C[C@@H]3CN(C4CCOCC4)C[C@@H]3C2=O)c1.O=C(O)C(F)(F)F,2.907%
3,O=C1CCCN1CCC1CCCCN1C(=O)c1ccc(SCCO)cc1 (configuration not stated),10.34%
4,CN(C)c1cncc(C2CCN(C(=O)CO)CC2)n1,-8.172%
5,COc1cc(C)c(C(C)Nc2ncc(C(N)=O)cc2Cl)cc1OC (configuration not stated),-11.51%
6,Cn1ncc(N2CCC(CNC(=O)[C@@H](N)c3ccccc3)CC2)cc1=O,-13.88%
7,CCN(Cc1nc(COC)no1)Cc1cccnc1NC(=O)C(C)(C)C,-4.491%
8,CC(C)c1noc(C(C)N2CCN(Cc3ccsc3)CC2)n1 (configuration not stated),12.33%
9,NCC1Cc2cc(-c3nccc(N4CCC(O)CC4)n3)cc(Cl)c2O1 (configuration not stated),-10.94%
10,Cc1cc(C(=O)N2CCCS2(=O)=O)c(C)o1,122.2%
11,O=C(C1CCCO1)N1CCc2onc(-c3ccc(Cl)cc3)c2C1 (configuration not stated),0.5907%
12,c1ccc(-c2noc(CCCN3CCCC3Cn3cncn3)n2)cc1 (configuration not stated),100.9%
13,CCNc1ncc(C(=O)NC2CCc3ccccc3C2)cn1 (configuration not stated),2.788%
14,COc1cccc2c1ccn2CCNC(=O)C(C)C,18.92%
15,CN(C)C(=O)CNC(=O)c1ccc2c(-c3nccs3)noc2c1,-0.7255%
16,Cc1ncsc1C(=O)N1CCC(Nc2cccnn2)CC1,-12.54%
17,O=C(CNCCn1cccn1)NCC1(c2ccccc2)CCOCC1,92.49%
18,O=C(NCC1CCOCC1)c1cc(-c2ccncc2)c2cnccc2n1,108.8%
19,CN1CCOC(CNCc2cccc(OCC(F)(F)F)c2)C1 (configuration not stated),-1.081%
20,Cc1nnc(N2C[C@H](OCc3cccnc3)[C@H]3OCCC[C@H]32)s1.O=C(O)C(F)(F)F.O=C(O)C(F)(F)F,-2.334%
21,CC(C)(C)OC(=O)NC(C)(C(N)=O)c1cccc(Cl)c1 (configuration not stated),178.1%
22,CCc1nc(C2CCCN2Cc2nnc(Cc3ccccc3)o2)no1 (configuration not stated),6.131%
23,COc1cc2cc(C(=O)O)n(C)c2cc1OC,-4.689%

row,SMILES,Percent Effect
1,Cc1[nH]c2ccccc2c1CCNC(=O)N1CCC2(C1)OCCO2,5.663%
2,Cc1nc(C)n(C2CCCN(C(=O)CCOCC(C)C)C2)n1 (configuration not stated),96.93%
3,NC(=O)CN1CCN(CC2CC2)c2ccccc21,-6.284%
4,COCCCN1C(=O)CC[C@H]2CN(c3ccc(C(N)=O)cn3)CC[C@H]21,-7.977%
5,Cc1nn(C)c(N(C)C)c1CNCC(O)COc1ccc(F)cc1 (configuration not stated),-24.06%
6,Cc1nccc(-c2cccc(NCC(=O)N3CCc4sccc4C3)c2)n1,-3.121%
7,CCn1cc(CN(C)S(=O)(=O)c2cnn(CC)c2C)c(C)n1,-1.191%
8,COCCN1CCC(CNC(=O)Nc2ccc(SC(F)(F)F)cc2)C1 (configuration not stated),-1.712%
9,CCCN(Cc1ccccn1)Cc1ccccc1OC,8.723%
10,COCC(=O)N1Cc2nccn2CC(CN(C)Cc2cccnc2)C1 (configuration not stated),3.316%
11,CN(C)Cc1ccnc(C2CCCN2Cc2ccc3ncccc3c2)n1 (configuration not stated),102.5%
12,COCc1ccc(OC)c(CNC2CCCNC2=O)c1 (configuration not stated),133.5%
13,Cc1nc(CNC(=O)N2CCCC(c3ncc[nH]3)C2)sc1C (configuration not stated),-13.73%
14,Cc1cc(C)cc(CN2CCCC2c2noc(C)n2)c1 (configuration not stated),-1.497%
15,Cc1noc(C)c1CN1CCOCC12CCN(c1cnccn1)CC2.O=C(O)C(F)(F)F,82.98%
16,FC(F)(F)c1ccccc1CCC1CCCN(Cc2cscn2)C1 (configuration not stated),15.59%
17,CC(C)(C(=O)NCC(N)=O)c1ccccc1F,-10.57%
18,CCOCCCC(=O)NCc1ccnc(N2CCN(C)CC2)c1,8.829%
19,CCN(Cc1ccc2c(c1)OCCO2)C(=O)NC(C)Cn1ccnc1 (configuration not stated),1.976%
20,CN(CCNC(=O)Nc1nccs1)Cc1ccc(F)cc1,98.5%
21,Cc1nn(CCC#N)c(C)c1CCC(=O)N(C)Cc1ccc(F)cc1F,10.09%
22,CN(C)[C@@H]1CN(Cc2ccccc2O)C[C@H]1c1cn(C)c2ccccc12.Cl,136.4%
23,O=C(CCc1cn[nH]c1)N1CCC(C2CCN(c3ncccn3)CC2)C1 (configuration not stated),-3.024%

row,SMILES,Percent Effect
1,CNC(=O)CN1C(=O)CCC12CCCN(Cc1cccc(F)c1)C2.O=C(O)C(F)(F)F.O=C(O)C(F)(F)F (configuration not stated),0.4911%
2,O=C(O)C(F)(F)F.O=C(O)C(F)(F)F.c1nc2n(c1CN1CCCCC1)CCN(C1CCOC1)CC2 (configuration not stated),7.057%
3,Cc1ccc(CN(C)C(C(=O)O)c2ccc3c(c2)OCO3)o1 (configuration not stated),114%
4,Cc1ccc(N2CCCN(C(=O)CCC3CCCO3)CC2)nn1 (configuration not stated),87.48%
5,Cc1ccc(CN2CCC(CNC(=O)Cn3cncn3)CC2)cc1,-4.206%
6,CCOc1ncc(NC(=O)c2ccco2)c(OCC)n1,6.887%
7,O=C(NCCC(=O)N1CCCC1)C(OC1CCCC1)c1ccccc1 (configuration not stated),-0.3907%
8,CCCN1CCCC2(CCN(c3nccc(OC)n3)C2)C1=O (configuration not stated),1.241%
9,Cc1nc(C2CCCN2Cc2cc(Cl)c3c(c2)OCCO3)no1 (configuration not stated),-1.319%
10,CC(NC(=O)NCCNc1cccc(F)c1C#N)c1nccs1 (configuration not stated),-8.965%
11,NC(=O)C1Cn2ccnc2C2(CCN(C(=O)c3ccncc3)CC2)O1 (configuration not stated),116.6%
12,Cc1cnc(C)c(N2CCN(CCCc3[nH]nc(C)c3C)CC2)n1,13.39%
13,CSCCNC(=O)C1CCC(=O)N(C2CCCC2)C1 (configuration not stated),-26.76%
14,Cc1nnc([C@]23COC[C@H]2CN(S(=O)(=O)c2cccnc2)C3)o1.O=C(O)C(F)(F)F,103.4%
15,Cc1nc(C)n(CC(=O)N2CCCC(c3nc(C)n4c(C)csc34)C2)n1 (configuration not stated),71.32%
16,CCOCC(=O)Nc1cc(-n2nnnc2C2CC2)ccc1F,-4.453%
17,CN(Cc1cn2c(n1)CN(C1CCOCC1)CC2)Cc1ccco1.O=C(O)C(F)(F)F.O=C(O)C(F)(F)F,4.973%
18,CN(Cc1cc(Br)cn1C)C(=O)Cc1cccc(O)c1,-22.7%
19,CCN(C)C(=O)c1cccc(S(=O)(=O)NCCc2nc(C)cc(=O)[nH]2)c1,-0.1797%
20,CC(C)Nc1nc2c(c(NC3CC3)n1)CCN(C(=O)C1CCOC1)CC2 (configuration not stated),25.31%
21,CC(CCc1ccccc1F)C(=O)NS(C)(=O)=O (configuration not stated),-12.84%
22,O=C(C1CCCO1)N1CCC(Cn2cc(C3CCCC3)nn2)CC1 (configuration not stated),-6.289%
23,O=C(NCCNc1ccccn1)NC1CCCC1,1.673%

row,SMILES,Percent Effect
1,CN(C)CCCNC(=O)c1cc(Br)c2c(c1)OCCO2,-6.944%
2,CC(Cn1cncc1-c1cnn(C2CCCCC2)c1)N1CCCCC1.Cl (configuration not stated),109.8%
3,Cn1c(CN2CCOCC2)cc(=O)c(O)c1CN1CCCCC1,117.1%
4,O=C1CN(Cc2cn(C3CCN(C4CSCCSC4)CC3)nn2)CCN1,9.418%
5,Cn1ccc(CN2CCC(CO)CC2)cc1=O,-2.803%
6,CC1N(CC2CC2)C(=O)COC12CCN(C(=O)c1cnccn1)CC2 (configuration not stated),-1.759%
7,Cc1oncc1C(=O)N1CC[C@H]2CO[C@H](CN3CCCC3)[C@H]2C1,2.112%
8,CCOCC(=O)N1CCC(c2nccn2C)CC1,-1.738%
9,Cc1nc(C)c(C)c(N2CCC(NCCOc3ccccc3)CC2)n1,8.772%
10,COc1ccc(C)cc1CN1CCCC1c1noc(C2CC2)n1 (configuration not stated),18.68%
11,O=c1[nH]c(CCN2CCN(CC(F)(F)F)CC2)nc2ccccc12,-18.37%
12,Cc1cccc(N2CCN(C(=O)Nc3cnn(CC(N)=O)c3)CC2)c1,-8.219%
13,O=c1[nH]c(-c2ccccc2F)nc2c1CCNC2,-26.1%
14,CN(C)C(=O)CN1CCC2(CC1)CC(=O)c1c(ccc3ccccc13)O2,104.8%
15,O=C(CCOCC(F)(F)F)N1CCCC1c1noc(C2CC2)n1 (configuration not stated),110.3%
16,CC1CCN(C(=O)C2CCN(S(C)(=O)=O)CC2)c2ccccc21 (configuration not stated),3.869%
17,CN(C)CC(=O)N1CCCC2(CCC(=O)N(CCc3c[nH]cn3)C2)C1 (configuration not stated),10.28%
18,CO[C@H]1CN(C(=O)c2nc(-c3ccccc3)[nH]c2C)CC[C@H]1N,99.21%
19,O=S(=O)(C1CC1)N1CCC(Cn2cccn2)CC1,1.748%
20,Cc1csc(CN(CC2CCCO2)C(=O)c2ccc(C)nc2C)n1 (configuration not stated),-5.335%
21,CCn1c(C2CCNCC2)nn(CCn2cncn2)c1=O,89.88%
22,Cc1ccc(N2C[C@H]3OCC[C@H]3[C@H](C(=O)NC3CCC3)C2)nn1,-15.47%
23,Cc1noc(C)c1S(=O)(=O)N1CCc2nc(C3CCNCC3)ncc2C1.Cl,92.39%

row,SMILES,Percent Effect
1,Cc1nn(C)c(C)c1CCC(=O)NCC1(C(N)=O)CCOCC1,112%
2,Cc1ccnc(OC[C@]23COC[C@H]2CN(C(=O)c2ncccn2)C3)n1,94.44%
3,Cc1nn(C)cc1CN1CCCn2nc(CNC(=O)C3CCC3)cc2C1,-11.1%
4,CC(C)c1ccc(CN2CCN(C(=O)c3cc(C4CC4)[nH]n3)CC2)cc1,100.6%
5,Cc1ccc(C)c(CC(=O)Nc2cnccc2SCCCO)c1,3.451%
6,CC/C=C(/C)C(=O)NCc1ccc(OC)nc1,-1.205%
7,CNC(=O)N1CCOC(C)(c2cnn(C)c2)C1 (configuration not stated),-1.831%
8,Cl.c1cc(NCc2ccncc2)nc(C2CCCN2)c1 (configuration not stated),109.1%
9,CCc1nc(CN2CCCC(NCc3nnc(C4CC4)o3)C2)no1 (configuration not stated),5.014%
10,CNC(=O)C1Cn2ccnc2C2(CCN(C(=O)NC3CCCC3)CC2)O1 (configuration not stated),96.32%
11,CNC(=O)N1CC[C@@H]2CN(CCc3cccc(OC)c3)S(=O)(=O)[C@@H]2CC1,-2.748%
12,CN1CCN(C(=O)c2cnsn2)c2cc(F)ccc21,151.8%
13,O=C(c1cccc2c1OCCO2)N1CCCC1Cn1cccn1 (configuration not stated),5.303%
14,Cn1cc(CN2CCn3cc(CNC(=O)C4CCC4)nc3C2)cn1.O=C(O)C(F)(F)F,18.03%
15,CCN(Cc1cccc(C(=O)Nc2cn(C)nn2)c1)[C@H]1COC[C@@H]1O,20.02%
16,CC(C)c1noc(CCC(=O)NCC2CCOC2)n1 (configuration not stated),7.119%
17,O=C(CC1CCCC1)N1C[C@@H]2CN(Cc3ccoc3)CCO[C@@H]2C1,-9.792%
18,CC1COCCN1C(=O)COc1cccc(Oc2ccccn2)c1 (configuration not stated),91.48%
19,O=C1C(NCc2nnc3n2CCCC3)CCN1c1ccccc1 (configuration not stated),4.078%
20,COc1ccc(CNCc2ccc(N3CCCCC3)nc2)cc1OC,5.038%
